# Out of some 3,300 compounds screened, about 280 (8.5%) were called active. This is one part of a sample in which actives are shown more often than they occur. A number with no mark means an inactive call.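 The calls were made as follows: active = mean growth inhibition over the two runs of 50% or more; inactive = mean growth inhibition under 50%.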
# Test: A549 NSCLC cell proliferation inhibitors – ATP luminescence, human non-small cell lung line, primary screen (AID 371);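 also: compound exposure lasted 72 h before the ATP read; 0% = untreated cell signal and 100% = no luminescence left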
# Conditions: at 10 µM, active compounds read high
row,Structure (SMILES),growth inhibition
1,CC(=O)/C(C#N)=C1\NC(=O)C(Cc2ccccc2Cl)S1 (stereo not given),61.9% (active)
2,COc1ccc2c(c1)C1(C)CC(C)(C)N2C(=O)N1c1ccccc1 (stereo not given),38.5%
3,O=C1CC(c2ccco2)CC(O)=C1C=NCCN1CCN(C2CC(=O)N(c3ccccc3)C2=O)CC1 (stereo not given),11.7%
4,Oc1ccccc1CNn1cnnc1,7.07%
5,COc1ccc(CCNc2oc(COc3ccccc3)nc2C#N)cc1,31.8%
6,COc1cccc(OC)c1-c1nn2c(-c3ccccc3Cl)nnc2s1,21%
7,Clc1ccc(Cn2c(CN3CCCC3)nc3ccccc32)cc1,29.6%
8,O=C(c1ccc(F)cc1)N1CCC(N2CCCCCC2)CC1,0.08%
9,COC(=O)CN1C2(C#N)CCCCC2CC2CCCCC21C#N (stereo not given),5.83%
10,COc1ccccc1-c1nn2c(-c3ccco3)nnc2s1,21.8%
11,CCC(=O)c1ccc(O)cc1,4.76%
12,CSc1nc2[nH]c3c(c2c2ncnn12)CCCC3,38.4%
13,Cc1cc(C)n(CC2CC(=O)N(c3ccc(C)c(Cl)c3)C2=O)n1 (stereo not given),0.93%
14,Cc1ccc(-c2nnc(-c3ccccc3)o2)cc1Br,10.3%
15,CN1CCN(CCCN2c3ccccc3Sc3ccc(C(F)(F)F)cc32)CC1,93.1% (active)
16,CCc1nnc(NC(=O)CSc2nc(C)c3c(c2C#N)CCCC3)s1,47.6%
17,Brc1ccc(-c2cnnc(N3CCCC3)n2)cc1,24%
18,CC(=O)Nc1n[nH]c(S(=O)(=O)Cc2ccc(Cl)cc2Cl)n1,-13.6%
19,Cc1ccc(-n2ncc3c(N4CCC(C(N)=O)CC4)ncnc32)c(C)c1,7.75%
20,COc1cc2c(cc1OC)C1(CCCC1)C(N)=C2C#N,54.9% (active)
21,CC1CN(C2CCN(S(=O)(=O)c3ccc4ccccc4c3)CC2)CC(C)O1 (stereo not given),8.58%
22,c1ccc(-n2ncc3c(NCC4CCCO4)ncnc32)cc1 (stereo not given),33.8%
23,CC1(C)CNC(=O)c2sc(N3CCOCC3)nc2C1,21.1%
24,COC(=O)c1ccc(C2/C(=C(\O)c3ccc4c(c3)OCCO4)C(=O)C(=O)N2CCCN(C)C)cc1 (stereo not given),3.46%
25,C=CCc1cccc(/C=N/n2cnnc2)c1O,2.3%

row,Structure (SMILES),growth inhibition
1,O=c1cc(N2CCCCC2)nc2n1CCCS2,8.96%
2,CCOC(=O)c1cc2c(=O)n3cccc(C)c3nc2n(CCc2ccccc2)c1=N,16.5%
3,COc1ccc(C2C(C#N)=C(C)NC3=C2C(=O)c2ccccc23)cc1 (stereo not given),19.6%
4,Cn1c[n+](C)cc1/C=N/O,-3.08%
5,COc1ccccc1C(=O)NC(=Nc1nc2ccccc2o1)NC(=O)c1ccccc1OC,67.3% (active)
6,COC(=O)CSc1nc(N)nc(C)c1Br,0.51%
7,N#CC1=C(N)NC(SCc2ccc(F)cc2)=C(C#N)C12CCCCC2,84.3% (active)
8,Oc1c(C=Nc2cccnc2)sc2ccccc12,9.67%
9,CN(C)/C=C1\N=C(c2ccc(Cl)cc2Cl)OC1=O,19.7%
10,CC1(C)CC(=O)C(C=NCCN2CCN(C(=O)C34CC5CC(CC(C5)C3)C4)CC2)=C(O)C1,3.05%
11,Cc1ccc(S(=O)(=O)N2CCN(c3nc(C(C)C)c4c(c3C#N)CC(C)(C)OC4)CC2)cc1,29.3%
12,CCc1cccc(C)c1N(C(=O)Cn1c(=O)[nH]c2ccccc21)C(C)COC (stereo not given),17.6%
13,Cc1ccc(S(=O)(=O)N(CC(O)CN(C)C)c2ccccc2)cc1 (stereo not given),5.21%
14,c1ccc(C2Nc3ccccc3-c3nc4ccccc4n32)nc1 (stereo not given),26%
15,Cc1ccc(-n2ncc3c(N4CCN(c5ccccc5)CC4)ncnc32)c(C)c1,32.8%
16,COc1ccc(Nc2cc(C)nc(-n3nc(C)cc3C)n2)cc1,66.2% (active)
17,Clc1ccc2c(c1)C(N1CCNCC1)=Nc1ccccc1O2,31.9%
18,CN1CCc2c(C#N)c(N3CCCCC3)nc(N3CCOCC3)c2C1,3.07%
19,C=COC(=O)CSc1nc(-c2cccs2)ccc1C#N,5.33%
20,CCNC(=O)COn1c(SCC(=O)NCC)nc2ccccc2c1=O,-0.37%
21,Cc1cc(=O)oc(C)c1C(=O)NCC(C)NC(=O)c1c(C)cc(=O)oc1C (stereo not given),0.25%
22,C=CCOn1c(=O)c(-c2ccc(OC)cc2)[n+]([O-])c2ccccc21,0.35%
23,COc1ccc(C=NCCCN2CCOCC2)cc1,2.05%
24,CN(C)CCN(Cc1ccccc1)c1ccccn1,0.66%
25,Cc1ccc(-n2ncc3c(NCc4ccc5c(c4)OCO5)ncnc32)c(C)c1,52.8% (active)

row,Structure (SMILES),growth inhibition
1,CCc1nc(N)nc(N)c1-c1ccc(Cl)cc1,79.6% (active)
2,CCOc1ccc(C2=Nn3c(nnc3-c3ccccn3)SC2)cc1,42.3%
3,Fc1ccccc1-c1nc(NCCCN2CCOCC2)c2ccccc2n1,4.04%
4,OCCN(CCO)c1ncnc2c1sc1nc(N3CCOCC3)c3c(c12)CCCC3,58.3% (active)
5,Cc1c(O)c(CN2CCCC2)cc2c1oc(=O)c1ccccc12,9.98%
6,C/C=C/c1ccccc1OCc1ccc(C(=O)O)o1,6.28%
7,c1cncc(-c2nnc3sc(-c4ccco4)nn23)c1,3.63%
8,Cn1c(CSc2ncn[nH]2)nc2ccccc21,-2.84%
9,COc1cc(S(=O)(=O)N2CCN(C)CC2)c(OC)cc1Br,6.26%
10,CC1=C(C(=O)Nc2ccccc2)C(c2ccncc2)C(C#N)=C(SCC(=O)NC(C)C)N1 (stereo not given),6.59%
11,CCn1cc(C(=O)NCc2ccccn2)c(=O)c2cc(F)c(N3CCN(C)CC3)cc21,-0.7%
12,CC1(C)Cc2c(C#N)c(SCCC#N)nc(N3CCOCC3)c2CS1,26.4%
13,O=C(c1cccc(Cl)c1)N1CCN(C(=O)c2ccccc2F)CC1,0.26%
14,CCN(CC)CCNC(=O)c1ccccc1N,2.63%
15,CCCCSc1nc(O)c(C2OC(=O)c3c2ccc(OC)c3OC)c(=O)n1C (stereo not given),4.34%
16,CCCCNC(=O)N1CCOCCOCCN(C(=O)NCCCC)CCOCCOCC1,2.12%
17,C=CCSc1nnc2n(-c3ccccc3OC)c(=O)c3c4c(sc3n12)CCC4,19.2%
18,C=CCn1c(SCC(=O)OC)nc2sc3c(c2c1=O)CCN(C)C3,0.89%
19,COc1cc(-c2nn3c(C4CCCCC4)nnc3s2)cc(OC)c1OC,18.1%
20,COC(=O)C1=C(C)NC(C)=C(C(=O)OC)C1c1ccccc1[N+](=O)[O-],47.5%
21,COc1cc(C)nc(Oc2ccc(=O)n(C)n2)n1,-3.96%
22,C/C(=N\O)C1(C)N(O)C(C)(C)C(c2ccco2)=[N+]1[O-] (stereo not given),2.56%
23,Cc1[nH]c2ccc(F)cc2c(=O)c1SC(F)(F)C(F)C(F)(F)F (stereo not given),35.6%
24,CNCCCN1c2ccccc2CCc2ccccc21,39.1%
25,O=C(Nc1nc(NC(=O)c2ccco2)n(-c2ccccc2)n1)c1ccccc1,82.7% (active)

row,Structure (SMILES),growth inhibition
1,Nc1ncnc2c1ncn2[C@@H]1O[C@H](CO)[C@@H](O)[C@H]1O,1.29%
2,CC(=O)O[C@@]12CO[C@@H]1C[C@H](O)[C@@]1(C)C(=O)[C@H](O)C3=C(C)[C@@H](OC(=O)[C@H](O)[C@@H](NC(=O)OC(C)(C)C)c4ccccc4)C[C@](O)([C@@H](OC(=O)c4ccccc4)[C@H]21)C3(C)C,55.2% (active)
3,COc1ccc(N2CC(=O)N(c3ccc(OC)c(OC)c3)CC2=O)cc1OC,-2.72%
4,COc1ccccc1-c1nnc2n1N=C(c1ccc(O)c(O)c1)CS2,74.4% (active)
5,COc1cccc(C2=CC(c3ccc(N(C)C)cc3)n3nnnc3N2)c1 (stereo not given),58.6% (active)
6,COc1ccc(/C(O)=C2\C(=O)C(=O)N(c3cc(C)on3)C2c2ccccc2OC)cc1C (stereo not given),7.8%
7,CCC(C)Nc1nc(-c2cccc(OC)c2O)nc2ccccc12 (stereo not given),71.5% (active)
8,Cn1ncc(N=Cc2c(O)ccc3ccccc23)c1C(=O)N1CCOCC1,3.71%
9,c1cc(-c2nnc3sc(C4CCCCC4)nn23)ccn1,-0.46%
10,COc1cccc(-c2nc(NCC3CCCO3)c3ccccc3n2)c1O (stereo not given),83.8% (active)
11,CCC1SC(N)=NC1=O (stereo not given),2.26%
12,O=C1CC(c2ccco2)CC(O)=C1C=Nc1cc(Cl)ccc1O (stereo not given),52.3% (active)
13,CSc1ccc2c(c1)N(CCC1CCCCN1C)c1ccccc1S2 (stereo not given),93.4% (active)
14,CCCOc1cccc(C2C(C(=O)c3ccc(C)o3)=C(O)C(=O)N2CCCN(C)C)c1 (stereo not given),2.48%
15,CS(=O)(=O)c1ccc2nc(NC(NC(=O)c3ccco3)(C(F)(F)F)C(F)(F)F)sc2c1,29.9%
16,CNCCCC12CCC(c3ccccc31)c1ccccc12,52.9% (active)
17,O=C1C2ON(c3ccccc3)C(c3ccncc3)C2C(=O)N1c1ccc(Br)cc1 (stereo not given),-9.58%
18,COc1ccc(N2CCN(C3CC(=O)NC3=O)CC2)cc1 (stereo not given),1.16%
19,O=C(O)CCN(CCC(=O)O)c1nnc(SCc2ccccc2)s1,-4.61%
20,CCCCCCSC1=C(C#N)C(c2ccccc2)CC(=O)N1 (stereo not given),17.1%
21,CCCCc1[nH]c(=O)c(C#N)c2c1CSC(C)(C)C2,7.58%
22,COC(=O)c1ccc(CSc2ncnc3c2sc2nc(N4CCOCC4)c4c(c23)CCCC4)o1,-12.8%
23,O=C(c1ccccc1F)N1CCC(N2CCCCCC2)CC1,2.62%
24,COc1ccc(C(=O)Nc2nc(N)n(-c3ccccc3)n2)cc1OC,1.17%
25,CCCc1cc(NCCN2CCOCC2)n2c(nc3ccccc32)c1C#N,6.32%

# Source: PubChem BioAssay AID371 (SRMLSC, 2006)
